# PubChem BioAssay
# Assays:
# [1] = test system: Human papillomavirus type 1a protein E7 (residues 44-93); assay: HPV1a E7 fragment binders on microarrays, primary screen, biochemical, small-molecule microarray, residues 44-93, 635 nm fluorescence (AID 1108); conditions: small-molecule microarray binding, fluorescence 635 nm; higher = more signal;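 also: E7 fragment applied at 1 µg/mL in TBST for 1 h at 4 C; score combines spot fluorescence with its signal to noise ratio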
# [2] = modulators of HCV replicon luciferase signal, primary screen, HCV replication inhibitor project, Huh7 cells, luciferase reporter (AID 1109); conditions: 48 h, higher = more signal;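 also: huh7 hepatoma cells harbouring a luciferase neomycin HCV replicon reporter; luciferase luminescence as measure of HCV replicon replication; test concentration not given here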
# [3] = target: Left-right determination factor 2 (Homo sapiens) (UniProt O00292); assay: LEFTY2 binders on small-molecule microarrays, primary screen, biochemical, small-molecule microarray, 635 nm fluorescence scan (AID 1110); conditions: LEFTY2 binding, higher = more signal
# Sequence of Left-right determination factor 2 (Homo sapiens) (O00292 whole entry, looked up): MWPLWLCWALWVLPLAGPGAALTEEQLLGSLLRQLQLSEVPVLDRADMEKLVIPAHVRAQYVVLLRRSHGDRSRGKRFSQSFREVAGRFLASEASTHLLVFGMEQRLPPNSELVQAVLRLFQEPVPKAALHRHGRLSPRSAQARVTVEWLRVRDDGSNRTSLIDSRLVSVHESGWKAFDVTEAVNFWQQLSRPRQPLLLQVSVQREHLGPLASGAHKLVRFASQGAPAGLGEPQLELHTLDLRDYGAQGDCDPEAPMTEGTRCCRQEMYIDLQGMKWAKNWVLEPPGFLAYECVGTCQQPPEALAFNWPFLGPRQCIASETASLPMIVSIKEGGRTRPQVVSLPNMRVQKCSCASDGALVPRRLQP
# [4] = target: Calmodulin-1 (Homo sapiens) (UniProt P0DP23); assay: CALM1 binders on microarrays, EGTA buffer, profiling panel, biochemical, small-molecule microarray, Cy5-labelled CALM1 (AID 1111); conditions: Cy5-CALM1 binding fluorescence, higher = more signal;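 also: labelled calmodulin applied in Tris saline Tween buffer holding calcium plus EGTA and DTT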
# [5] = target: Calmodulin-1 (Homo sapiens) (UniProt P0DP23); assay: calcium-bound CALM1 binders on microarrays, profiling panel, artefact control for SMM control-protein annotation, biochemical, small-molecule microarray, Cy5-labelled CALM1, plus calcium (AID 1112); conditions: Cy5-CALM1 binding fluorescence, higher = more signal;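 also: score merges spot fluorescence with signal to noise from triplicate slides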
# [6] = small-molecule microarray binders of probe aWnt5a, primary screen, biochemical, biotinylated probe, 635/667 nm fluorescence (AID 1113); conditions: higher = more signal;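 also: score merges 667 nm fluorescence intensity with signal-to-noise per printed feature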
# [7] = small-molecule microarray binders of probe aShh, primary screen, biochemical, biotinylated probe, 635/667 nm fluorescence (AID 1114); conditions: higher = more signal;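 also: probe is biotin-labelled aShh protein from a stem cell growth factor screen; measures binding of labelled protein to compounds printed on the slide; score merges feature fluorescence at 667 nm with signal-to-noise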
# [8] = small-molecule microarray binders of probe aNog, primary screen, biochemical, biotinylated probe, 635/667 nm fluorescence (AID 1115); conditions: higher = more signal;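 also: probe is biotinylated aNog protein used at 0.15 µg/mL for 1 h at 4 C; z-score combines 667 nm fluorescence of each spot with its signal to noise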
# [9] = target: Torsin-1A-interacting protein 1 (Homo sapiens) (UniProt Q5JTV8); assay: LAP1 binders from COS7 cell lysate, primary screen, small-molecule microarray, 635/667 nm fluorescence (AID 1116); conditions: COS7-hLAP1 lysate binding, 635 nm fluorescence, higher = more signal
# Sequence of Torsin-1A-interacting protein 1 (Homo sapiens) (Q5JTV8 whole entry, looked up): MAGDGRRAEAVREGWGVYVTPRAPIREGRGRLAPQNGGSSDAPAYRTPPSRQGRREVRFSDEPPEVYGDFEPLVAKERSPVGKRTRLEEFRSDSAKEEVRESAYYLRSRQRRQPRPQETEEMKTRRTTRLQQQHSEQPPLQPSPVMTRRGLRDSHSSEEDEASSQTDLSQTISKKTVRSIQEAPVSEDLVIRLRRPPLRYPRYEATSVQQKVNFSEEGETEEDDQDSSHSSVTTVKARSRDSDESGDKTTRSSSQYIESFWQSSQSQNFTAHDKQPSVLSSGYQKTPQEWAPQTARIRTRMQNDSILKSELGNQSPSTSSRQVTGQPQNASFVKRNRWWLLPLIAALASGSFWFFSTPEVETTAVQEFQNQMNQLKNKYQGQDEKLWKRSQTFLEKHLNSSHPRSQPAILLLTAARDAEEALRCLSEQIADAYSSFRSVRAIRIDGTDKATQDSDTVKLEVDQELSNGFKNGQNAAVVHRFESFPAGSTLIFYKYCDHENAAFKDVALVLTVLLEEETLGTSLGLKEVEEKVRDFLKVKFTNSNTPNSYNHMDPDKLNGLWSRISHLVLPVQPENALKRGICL
# [10] = target: Alpha-bungarotoxin (Bungarus multicinctus) (UniProt P60615); assay: alpha-bungarotoxin binders on microarray, profiling panel, artefact control for SMM control protein annotation, biochemical, small-molecule microarray, Alexa647 label, 635/667 nm fluorescence (AID 1117); conditions: alpha-BTX-A647 binding fluorescence, higher = more signal
# Sequence of Alpha-bungarotoxin (Bungarus multicinctus) (P60615 whole entry, looked up): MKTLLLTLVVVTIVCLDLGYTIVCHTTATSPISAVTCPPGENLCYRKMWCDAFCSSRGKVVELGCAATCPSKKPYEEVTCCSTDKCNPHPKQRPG
Structure (SMILES),composite z-score [1],z-score [2],composite z-score [3],composite z-score [4],composite z-score [5],composite z-score [6],composite z-score [7],composite z-score [8],composite z-score [9],composite z-score [10]
CN(C)CCCCNC(=O)[C@H]1C[C@H]2C(=O)N[C@@H](CCCC[N+](C)(C)C)C(=O)N2[C@H]1c1ccc(O)cc1,-1.55,-0.027,-0.0658,-0.0691,-0.441,-0.208,-0.2,-0.253,-0.511,0.15
C=CCNC(=O)[C@H]1[C@@H]2C(=O)O[C@@H](c3ccccc3)[C@@H](c3ccccc3)N2[C@@H](c2ccc(OCCO)cc2)[C@]12C(=O)N(C(=O)OCCOC)c1ccc(C#Cc3ccc(OC)cc3)cc12,1.4,-2.54,0.631,0.512,0.14,-0.0445,0.0976,0.447,-0.0927,1.49
CCCC=C(CCC)[C@@H](NS(=O)(=O)c1cccc2cccnc12)c1ccc(-c2ccccc2)cc1,1.39,-0.0261,0.601,1.62,0.841,0.183,0.432,-0.779,0.765,1.08
C=C(CCCC)/C(=C/C[C@H](OC(C)=O)c1ccc(OCCO)cc1)c1cc(C(=O)OC)ccc1OC,1.37,-1.69,-0.399,0.142,-0.212,0.027,-0.221,-0.132,0.405,0.558
O=C(NCC(O)CO)[C@@]1(CCS(=O)(=O)c2ccccc2)COC(c2ccc(OCCCO)cc2)=N1 (stereo not given in full),1.38,-0.119,-0.412,1.25,1.09,0.0944,0.385,1.81,2.48,2.58
COc1cc2c(cc1O)C(c1cccs1)N(Cc1sc3ccccc3c1Cl)CC2 (stereo not given),1.48,-1.7,0.659,1.66,0.334,-0.0345,0.199,0.593,1.33,1.87
C=C(/C(=C/C[C@@H](OC(C)=O)c1ccc(OCCO)cc1)c1cc(C(=O)OC)ccc1OC)C(C)C,-0.544,-0.161,0.354,0.0164,-0.258,-0.181,-0.0769,-0.237,0.651,1.31
COC(=O)C(CC#Cc1ccc2c(c1)[C@]1(C(=O)N2)[C@H](c2ccc(O)cc2)N2[C@H](c3ccccc3)[C@H](c3ccccc3)OC(=O)[C@H]2[C@@H]1C(=O)N1CCCCCCC1)C(=O)OC,1.36,-1.69,0.65,2.75,1.64,0.593,1.03,2.58,3.87,2.18
CN1C(=O)[C@@H]2[C@@H](CC(COc3ccccc3)=C([C@H](O)CCc3ccccc3)[C@@H]2CO)C1=O,-0.531,-0.113,0.0752,-0.548,-0.343,-0.243,-0.304,-0.398,0.0197,-0.278
Cc1ccc(S[C@]2(C(=O)NCc3ccccc3)CC(=O)N(Cc3cc(C(F)(F)F)cc(C(F)(F)F)c3)[C@@H]2c2ccc(CO)cc2I)cc1,-0.262,-0.861,-1.24,-0.36,0.585,-0.228,-0.319,-0.216,0.0893,-1.05
C=C(COC)C(=O)CC[C@H](OC(C)=O)c1ccc(OCCO)cc1,0.159,-1.17,0.557,-0.2,-1.08,-0.0445,-0.0011,-0.0562,3.4,0.915
COc1ccc(C#Cc2ccc3c(c2)[C@]2(C(=O)N3)[C@H](C(=O)Nc3nc4ccccc4s3)[C@H]3C(=O)O[C@H](c4ccccc4)[C@H](c4ccccc4)N3[C@@H]2c2ccccc2OCCO)cc1,1.18,-1.67,0.282,1.55,0.436,-0.0685,-0.282,-0.273,0.471,1.02
COc1cccc(/C=C(\C#N)C(=O)Nc2c(C)n(C)n(-c3ccccc3)c2=O)c1,1.11,-0.479,0.303,1.27,0.0209,-0.0894,-0.223,-0.0899,0.569,1.19
CC(C)(C)OC(=O)CC[C@]1(C(=O)N2CCCCC2)COC(c2ccc(OCCCO)cc2)=N1,1.45,-0.523,0.393,1.4,-0.257,0.0775,0.385,-0.614,1.36,0.302
Cc1ccc(S[C@]2(C(=O)NC(C)C)CC(=O)N(C(C)C)[C@@H]2c2ccc(CO)cc2I)cc1,0.973,-1.75,-0.485,0.198,-0.114,-0.104,0.216,-0.327,0.322,-0.174
O=C1O[C@H](c2ccccc2)[C@H](c2ccccc2)N2[C@H]1[C@@H](C(=O)N1CCCCCCC1)[C@]1(C(=O)Nc3ccc(C#CC4(O)CCCCCC4)cc31)[C@H]2c1ccccc1OCCO,1.59,-1.88,1.78,3.09,1.81,1.53,1.92,3.25,5.71,4.23

Structure (SMILES),composite z-score [1],z-score [2],composite z-score [3],composite z-score [4],composite z-score [5],composite z-score [6],composite z-score [7],composite z-score [8],composite z-score [9],composite z-score [10]
C=C(CCCC)C(=O)CC[C@@H](OC(=O)c1cccnc1)c1ccc(OCCO)cc1,0.849,-2.35,0.249,-0.588,-0.684,-0.0161,-0.243,-0.374,0.903,0.172
[N-]=[N+]=Nc1ccccc1C[C@]1(C(=O)O)N=C(c2ccc(OCCCO)cc2)O[C@H]1c1ccccc1N=[N+]=[N-],0.99,-1.02,0.282,2.1,0.923,0.0859,-0.0263,2,1.5,1.22
O=C1O[C@H](c2ccccc2)[C@H](c2ccccc2)N2[C@H]1[C@@H](C(=O)N1CCCCCCC1)[C@]1(C(=O)Nc3ccc(C#CC4(O)CCCCCC4)cc31)[C@H]2c1ccc(O)cc1,1.4,-1.36,1.33,2.42,1.19,1.2,2.97,3.1,4.57,2.28
O=C1C2C=CC(C(O)c3cccc(O)c3)N(Nc3ccccc3)C2C(=O)N1c1ccccc1 (stereo not given),0.752,-0.424,-0.0995,0.46,0.16,0.0077,0.398,0.496,0.539,0.546
CCOC(=O)C1=CC[C@@H](c2ccccc2)N(S(=O)(=O)c2ccc(C)cc2)[C@H]1C=Cc1ccccc1,0.261,-1.83,-0.481,0.401,-0.401,0.127,-0.13,-0.5,0.381,0.621
COCCOC(=O)N1C(=O)[C@@]2(c3cc(C#CC4(O)CCCCCC4)ccc31)[C@H](c1ccc(OCCO)cc1)N1[C@H](c3ccccc3)[C@H](c3ccccc3)OC(=O)[C@H]1[C@@H]2C(=O)Nc1nc2ccccc2s1,1.22,-2.43,0.985,1.35,0.249,-0.006,0.214,0.721,1,0.968
CCCCNC(=O)c1ccc(C#C[Si](C(C)C)(C(C)C)C(C)C)c(OC(C)=O)c1,1.09,-1.13,0.785,0.367,-0.48,-0.0977,-0.2,-0.216,0.15,2.24
Cc1ccc(F)cc1S(=O)(=O)N[C@@H]1CCN(Cc2cccc3[nH]ccc23)C1,-0.0347,-1.57,0.682,-0.517,-1.03,-0.0685,-0.153,-0.492,0.852,0.111
NC(=O)[C@H]1[C@@H]2C(=O)O[C@@H](c3ccccc3)[C@@H](c3ccccc3)N2[C@@H](c2ccc(O)cc2)[C@]12C(=O)Nc1ccc(C#CC3=CCCCC3)cc12,1.42,-1.49,-0.443,0.0791,-0.413,-0.0792,-0.279,-0.185,0.731,1.02
CC(C)C(=C=CC[C@@H](O)c1cccc(OCCO)c1)C[C@@H](O)COCc1ccccc1,-0.83,-0.0464,0.136,0.275,0.265,-0.141,0.0469,-0.298,0.0535,0.0211
CC(C)C(CO)N1C(=O)[C@@H]2[C@H]3C(=O)OCC=C[C@H]3OC23C=CCN(C(C)(C)C)C(=O)[C@@H]13 (stereo not given in full),-1.27,-0.425,-0.15,-0.907,-1.43,-0.204,0.0725,-0.133,-0.809,-0.0022
CCCCC(=C=CC[C@H](O)c1ccc(OCCO)cc1)C[C@H](O)c1cc(Cl)cc(Cl)c1O,0.584,-1.63,0.0916,0.0258,-0.0211,-0.198,-0.153,0.452,0.849,0.779
CCOC(=O)C[C@H]1[C@H](OC(=O)c2ccccc2-c2ccccc2)[C@@H](NC(=O)c2ccccc2)c2cc(OCCCO)ccc2N1C(=O)c1ccccc1,0.374,-0.843,0.345,0.114,0.148,-0.0425,-0.0146,-0.0926,-0.244,0.0475
CC(C)C[C@@H]1NC(=O)[C@@H]2C[C@H](C(=O)NCCCCCC[N+](C)(C)C)[C@H](c3cccc(OCCO)c3)N2C1=O,1.31,-0.926,-0.184,-0.105,-0.744,-0.156,-0.0234,-0.249,0.369,0.446
COc1cc(CO)cc(I)c1O[C@H]1C=C(C(=O)NCCO)C[C@@H](NCC2CCCCC2)[C@@H]1O,0.552,-1.58,0.392,-0.11,-0.197,-0.0512,0.0639,-0.319,0.164,0.394
CCOC(=O)C1=C[C@@H](C(C)(C)C)N(S(=O)(=O)c2ccc(C)cc2)[C@H]1c1cccc(Cl)c1,0.941,-2.85,0.553,1.09,0.321,0.137,0.186,-0.136,0.715,1.27
